Assay results as given in PubChem BioAssay (NCATS).
Results filed as inconclusive are left out. Where a call stands in place of a potency, no number is given. Calls of active or inactive are those of the source. The call rests on the fitted dose curve; in most records, active means well fitted inhibition curve with a large enough effect; inconclusive means small, poorly fitted or top-dose-only effect; inactive means no such curve, though single readings can be large or run the other way.

Assay: HTS Assay for Allosteric Antagonists of the Human D2 Dopamine Receptor: Hit Validation in HTRF (AID 624455);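 further: stable D1 dopamine receptor cell line scored for blocking the D1 response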
Conditions: Cells stably expressing D1 dopamine receptor, inhibition mode; series mostly up to 46.1 µM
Description: Dopamine receptors (DARs) are involved in the etiology and/or therapy of a number of neuropsychiatric and endocrine disorders. For instance, all receptor-based antiparkinsonian drugs work via stimulating the D2 DAR subtype whereas all FDA-approved antipsychotic agents are antagonists of this receptor. […] There are three different types of allosteric modulators that we are seeking, two of which will stimulate or augment receptor signaling, allosteric agonists and potentiators, while the third, allosteric antagonists, will attenuate receptor signaling. The present primary screening assay measures compound antagonism after an EC80 addition of dopamine by tracking calcium flux in a […], inducible Hek293 Trex D2 cell line. This assay measures activity of the hits in the D1 HTRF assay.
NIH Chemical Genomics Center [NCGC]
NIH Molecular Libraries Probe Centers Network [MLPCN]
Assay Submitter (PI): David Sibley
Cells stably expressing the D1 dopamine receptor will be run in an HTRF assay and compounds will be examined for the ability to inhibit the D1 mediated response.
Potency means the concentration at half of the fitted maximal effect.

Row | Structure (SMILES) | Potency
1 | CC(C)NCC(O)c1ccc(NS(C)(=O)=O)cc1 (stereo unspecified) | inactive
2 | CC1CC2C3CCC4=CC(=O)C=C[C@]4(C)[C@@]3(F)[C@@H](O)C[C@]2(C)[C@@]1(O)C(=O)CO (stereo partly specified) | inactive
3 | OCc1ccc(-c2nn(Cc3ccccc3)c3ccccc23)o1 | inactive
4 | Cc1ccc(S(=O)(=O)N[C@@H](Cc2ccccc2)C(=O)CCl)cc1 | inactive
5 | COc1cc2nc(N3CCCN(C)CC3)nc(NC3CCN(Cc4ccccc4)CC3)c2cc1OC | inactive
6 | CCCCS(=N)(=O)CCC(N)C(=O)O (stereo unspecified) | inactive
7 | CC(=O)[C@H]1CC[C@H]2[C@@H]3CCC4=CC(=O)CC[C@]4(C)[C@H]3CC[C@]12C | inactive
8 | CCN(CC)CCn1c(=O)c(Cc2ccc(OC)cc2)nc2ccccc21 | inactive
9 | NC(=O)c1ccc2[nH]ccc2c1 | inactive
10 | CCN1CCCC1CNC(=O)c1cc(S(N)(=O)=O)ccc1OC (stereo unspecified) | inactive
11 | Nc1nc(N)c2nc(CNc3ccc(C(=O)NC(CCC(=O)O)C(=O)O)cc3)cnc2n1 (stereo unspecified) | inactive
12 | N[C@@H](Cc1ccc(O)c(O)c1)C(=O)O | 8.2 µM (active)
13 | NC(=O)c1cccc(N)c1 | inactive
14 | O=C(O)C1CCCN(CCC=C(c2ccccc2)c2ccccc2)C1 (stereo unspecified) | inactive
15 | COc1cc2ncnc(Nc3cccc(Cl)c3)c2cc1OC | inactive
16 | CCN(CC)CC#CCOC(=O)C(O)(c1ccccc1)C1CCCCC1 (stereo unspecified) | inactive
